{
  "source": "PubChem BioAssay (NCATS)",
  "note": "Results filed as inconclusive are left out. Unmarked numbers belong to inactive results. Calls of active or inactive are those of the source. Calls come from the whole dose curve. % is set by controls: 0 for no effect and ±100 for the full control effect; potency is the fitted concentration of half-maximal effect.",
  "data": [
    {"test": "Primary qHTS for inhibitors of SARS-S pseudo-typed particle cell entry (AID 1479145); note: nearly all actives have a fitted effect of over 45% in size", "details": "SARS-S pseudotyped particle cell entry, luciferase reporter; series mostly up to 57.1 µM; activity change, negative = inhibition: at the top concentration", "units": {"activity change, negative = inhibition": "%"}, "values": [
      {"smiles": "CCC(=O)O[C@H]1CC[C@H]2[C@@H]3CCC4=CC(=O)CC[C@]4(C)[C@H]3CC[C@]12C", "activity change, negative = inhibition": -10.7},
      {"smiles": "C[C@H](N)[C@H](O)c1ccc(O)c(O)c1", "outcome": "inactive"},
      {"smiles": "CC#C[C@]1(O)CC[C@H]2[C@@H]3C[C@H](C)C4=CC(=O)CC[C@]4(C)[C@H]3CC[C@@]21C", "Potency": "20 µM (active)"},
      {"smiles": "O=C(N[C@H]1N=C(c2ccccc2F)c2cccc3c2N(CC3)C1=O)c1cc2ccccc2[nH]1", "activity change, negative = inhibition": 1.5},
      {"smiles": "CNC(=O)Oc1cccc2ccccc12", "activity change, negative = inhibition": -19.6},
      {"smiles": "Cc1ccc([N+](=O)[O-])[c]2c1[O][Hg]2", "Potency": "10 µM (active)"},
      {"smiles": "CCOC(=O)c1cncn1C(C)c1ccccc1", "note": "(configuration not stated)", "activity change, negative = inhibition": -16.3},
      {"smiles": "Oc1ccc([C@H]2CNCc3c2ccc(O)c3O)cc1O", "outcome": "inactive"},
      {"smiles": "CC[C@]1(O)CC[C@H]2[C@@H]3CCC4=CCCC[C@@H]4[C@H]3CC[C@@]21C", "activity change, negative = inhibition": -35.4}
    ]},
    {"test": "Primary qHTS for Huh7 cytotoxicity: counterscreen for inhibitors of MERS-S pseudotyped particle cell entry (AID 1479147)", "details": "cell viability read-out; series mostly up to 57.1 µM; activity change, negative = cytotoxicity: at the top concentration", "units": {"activity change, negative = cytotoxicity": "%"}, "values": [
      {"smiles": "CCC(=O)O[C@H]1CC[C@H]2[C@@H]3CCC4=CC(=O)CC[C@]4(C)[C@H]3CC[C@]12C", "activity change, negative = cytotoxicity": -15.5},
      {"smiles": "C[C@H](N)[C@H](O)c1ccc(O)c(O)c1", "outcome": "inactive"},
      {"smiles": "Cc1nnc2n1-c1sc(CCc3ccc(CC(C)C)cc3)cc1C(c1ccccc1Cl)=NC2C", "note": "(configuration not stated)", "activity change, negative = cytotoxicity": -0.0334},
      {"smiles": "CC#C[C@]1(O)CC[C@H]2[C@@H]3C[C@H](C)C4=CC(=O)CC[C@]4(C)[C@H]3CC[C@@]21C", "outcome": "inactive"},
      {"smiles": "O=C(N[C@H]1N=C(c2ccccc2F)c2cccc3c2N(CC3)C1=O)c1cc2ccccc2[nH]1", "outcome": "inactive"},
      {"smiles": "CNC(=O)Oc1cccc2ccccc12", "activity change, negative = cytotoxicity": -17.7},
      {"smiles": "Cc1ccc([N+](=O)[O-])[c]2c1[O][Hg]2", "Potency": "2.24 µM (active)"},
      {"smiles": "CCOC(=O)c1cncn1C(C)c1ccccc1", "note": "(configuration not stated)", "activity change, negative = cytotoxicity": -8.01},
      {"smiles": "Oc1ccc([C@H]2CNCc3c2ccc(O)c3O)cc1O", "outcome": "inactive"},
      {"smiles": "CC[C@]1(O)CC[C@H]2[C@@H]3CCC4=CCCC[C@@H]4[C@H]3CC[C@@]21C", "activity change, negative = cytotoxicity": -5.27}
    ]},
    {"test": "Primary qHTS for inhibitors of MERS-S pseudo-typed particle cell entry (AID 1479149); note: nearly all actives have a fitted effect of over 60% in size", "details": "MERS-S pseudotyped particle entry, luciferase; series mostly up to 57.1 µM; activity change, negative = inhibition: at the top concentration", "units": {"activity change, negative = inhibition": "%"}, "values": [
      {"smiles": "CCC(=O)O[C@H]1CC[C@H]2[C@@H]3CCC4=CC(=O)CC[C@]4(C)[C@H]3CC[C@]12C", "activity change, negative = inhibition": -16.5},
      {"smiles": "C[C@H](N)[C@H](O)c1ccc(O)c(O)c1", "outcome": "inactive"},
      {"smiles": "Cc1nnc2n1-c1sc(CCc3ccc(CC(C)C)cc3)cc1C(c1ccccc1Cl)=NC2C", "note": "(configuration not stated)", "Potency": "20 µM (active)"},
      {"smiles": "O=C(N[C@H]1N=C(c2ccccc2F)c2cccc3c2N(CC3)C1=O)c1cc2ccccc2[nH]1", "outcome": "inactive"},
      {"smiles": "CNC(=O)Oc1cccc2ccccc12", "outcome": "inactive"},
      {"smiles": "Cc1ccc([N+](=O)[O-])[c]2c1[O][Hg]2", "Potency": "2.82 µM (active)"},
      {"smiles": "Oc1ccc([C@H]2CNCc3c2ccc(O)c3O)cc1O", "outcome": "inactive"},
      {"smiles": "CC[C@]1(O)CC[C@H]2[C@@H]3CCC4=CCCC[C@@H]4[C@H]3CC[C@@]21C", "activity change, negative = inhibition": -24.2}
    ]}
  ]
}
